Screen size: about 200,000 compounds; about 15 (0.007%) were called active. Cut-off read from the data, not from the text of the source: active = displacement above about 50%; inactive = the rest. For the sample, actives were picked, then their nearest neighbours and some compounds at random.

This experiment deals with E3 ubiquitin-protein ligase XIAP (Homo sapiens) (UniProt P98170). Kind of experiment: XIAP antagonists, biochemical, IAP family, fluorescence polarization (AID 1018). Conditions: XIAP BIR domain, fluorescence polarization peptide displacement; at 20 µM; stronger effect = higher value. (Polarisation of emitted light reports the rotation of a fluorescent probe.)
Chain of E3 ubiquitin-protein ligase XIAP (Homo sapiens) (P98170 whole entry, looked up, the tested form may be a part): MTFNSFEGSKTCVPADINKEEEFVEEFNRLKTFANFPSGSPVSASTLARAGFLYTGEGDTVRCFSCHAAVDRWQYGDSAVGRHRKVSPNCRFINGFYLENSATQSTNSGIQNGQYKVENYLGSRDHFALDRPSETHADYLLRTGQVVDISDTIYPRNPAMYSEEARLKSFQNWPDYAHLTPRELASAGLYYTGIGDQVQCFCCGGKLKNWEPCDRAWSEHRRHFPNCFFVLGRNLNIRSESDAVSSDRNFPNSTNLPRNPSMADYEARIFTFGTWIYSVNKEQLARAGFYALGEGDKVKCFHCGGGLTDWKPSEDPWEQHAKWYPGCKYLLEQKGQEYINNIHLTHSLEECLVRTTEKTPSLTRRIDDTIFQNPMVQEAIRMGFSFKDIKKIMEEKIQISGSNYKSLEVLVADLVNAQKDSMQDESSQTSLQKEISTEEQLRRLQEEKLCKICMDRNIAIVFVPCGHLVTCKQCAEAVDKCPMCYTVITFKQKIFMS
Turning to `O=[N+]([O-])c1ccccc1OCCCN1CCOCC1`, the displacement was -4.4% (inactive). Take `CCCOC(=O)c1sc2nc3c(cc2c1N)C(=O)CCC3`: the displacement was -6% (inactive). Regarding `Cc1cc(C(F)(F)F)nn1CC(=O)N(C)c1ccccc1`, the displacement is -1.9% (inactive). Turning to `COCCNC(=O)NC(=O)COC(=O)c1ccc2[nH]c3c(c2c1)CCCC3`, the displacement is -1.1% (inactive). Next, `CCN(c1ccccc1)S(=O)(=O)c1cc(C(=O)Nc2ccccc2Cl)ccc1F`: -5.8% (inactive). As for `O=C(NC1CCCc2ccccc21)c1ccc(S(=O)(=O)N2CCOCC2)cc1` (stereo not given), the displacement is -3.4% (inactive).

As for `CCCCCCCCNC(=O)c1cnsn1`, the displacement was -0.1% (inactive). Take `O=C(NCCCO)c1ccc(CSc2nc3ccccc3[nH]2)cc1`: the displacement was -4% (inactive). `O=C(c1ccc2c(=O)n(C3CCCC3)c(=S)[nH]c2c1)N1CCN(C2CCCCC2)CC1`: the displacement is -21.2% (inactive).

Turning to `COC(=O)c1cc2c(-c3ccccc3)c(C)c3ccccn3c-2c1C(=O)OC`, the displacement was 26% (inactive).

Regarding `CCN(CC)S(=O)(=O)c1ccc(C)c(NC(=O)COC(=O)CNC(=O)c2ccc(C(C)(C)C)cc2)c1`, the displacement is -10.4% (inactive). Take `Cc1[nH]n(-c2ccc([N+](=O)[O-])cc2)c(=O)c1C=NCCN1CCN(C(=O)c2ccccc2)CC1`: the displacement is -2.6% (inactive). For `Cc1ccc(NC(=O)c2ccc(Cl)nc2)cc1`, the displacement is -3.5% (inactive). `CN1CCN(C2CCCCCC2)CC1`: the displacement was -7.6% (inactive). With `Cc1ccc(-c2[nH]nc3c2C(c2ccccc2OC(=O)N2CCOCC2)C(C#N)=C(N)O3)cc1` (stereo not given), the displacement is 1.4% (inactive). As for `CC(=O)C1C(c2cccc(F)c2)NC(=O)NC1(O)C(F)(F)F` (stereo not given), the displacement is 0% (inactive).

Turning to `Cc1ccc(S(=O)(=O)N2CCOCC2)cc1NC(=O)COC(=O)c1ccccc1OCc1c(C)noc1C`, the displacement is 0.2% (inactive). `CC(=O)C(C)Oc1cc(C)cc2oc(=O)c(C)c(C)c12` (stereo not given): the displacement is -5.9% (inactive).

On to `COc1cccc(C(=O)COc2cccc(NC(=O)c3cccc([N+](=O)[O-])c3)c2)c1`, for which the displacement is -1.9% (inactive). Turning to `O=C(COc1cccc(NC(=O)c2cccc([N+](=O)[O-])c2)c1)c1ccc(F)cc1`, the displacement was 59.8% (active). On to `CC(=O)NC1C(=O)N(CCc2ccccc2)c2ccccc21` (stereo not given), for which the displacement is 1.5% (inactive).

Regarding `O=C(COC(=O)c1ccc[n+]([O-])c1)Nc1c(Br)cc([N+](=O)[O-])cc1Br`, the displacement was -4.5% (inactive). In the case of `COc1cc2nc(CN3CCN(S(=O)(=O)c4ccc(Cl)cc4)CC3)[nH]c(=O)c2cc1OC`, the displacement is -6.8% (inactive). Turning to `O=C(Nc1cn(-c2ccccc2)nc1-c1ccc(Cl)cc1)c1ccccc1`, the displacement was -8.1% (inactive). Take `O=C(COc1ccc(Cl)cc1[N+](=O)[O-])N/N=C/c1cccs1`: the displacement is -10.2% (inactive).

For the origin of these results see PubChem BioAssay AID1018 (Sanford-Burnham Center for Chemical Genomics, 2008).
